# Compound activity as filed in PubChem.
# Cardio protect: modulators protecting cardiomyocytes from myocardial damage; H9c2 cardiomyocytes, H2O2 injury protection, ATPLite, 2 h; protection from H2O2 cell death, % at 20 µM; 360,000 tested, 0.63% active; AID 588492;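 active means compounds giving at least 50% protection of heart cells from peroxide-induced death in the single-dose screen, raw or plate-pattern-corrected value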;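 further: 0% = DMSO wells with peroxide and 100% = DMSO wells without peroxide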
# Calb FLC: C. albicans growth modulation with fluconazole; 300,000 tested, 0.57% active; growth inhibition, % (concentration not given with the values); C. albicans CaCi-2 (fluconazole-resistant clinical isolate) + fluconazole, Alamar Blue growth, 48 h;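 active means growth inhibition above about 58% in most replicates, limit read from the data, passing the limit was not always enough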;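 further: all wells also contain fluconazole at 8 µg/ml as a sub-toxic cotreatment; 0% = median of DMSO wells and 100% = median of geldanamycin control wells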
# Cl transport mod: modulators of human KCC2 chloride dependent transport | KCC2 cells, thallium flux FluoZin-2 fluorescence | B-score of Tl+ flux slope (higher = more flux/activation; lower = inhibition) at 10 µM | 190,000 tested, 2.2% active | AID 1456;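 active means thallium flux slope and its plate-corrected score both differing from the plate sample mean at a set confidence after two filtering rounds, in either direction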;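 further: slope of fluorescence scaled to starting intensity during 10 to 20 s after thallium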
# Target sequence (Q9H2X9 whole entry, looked up): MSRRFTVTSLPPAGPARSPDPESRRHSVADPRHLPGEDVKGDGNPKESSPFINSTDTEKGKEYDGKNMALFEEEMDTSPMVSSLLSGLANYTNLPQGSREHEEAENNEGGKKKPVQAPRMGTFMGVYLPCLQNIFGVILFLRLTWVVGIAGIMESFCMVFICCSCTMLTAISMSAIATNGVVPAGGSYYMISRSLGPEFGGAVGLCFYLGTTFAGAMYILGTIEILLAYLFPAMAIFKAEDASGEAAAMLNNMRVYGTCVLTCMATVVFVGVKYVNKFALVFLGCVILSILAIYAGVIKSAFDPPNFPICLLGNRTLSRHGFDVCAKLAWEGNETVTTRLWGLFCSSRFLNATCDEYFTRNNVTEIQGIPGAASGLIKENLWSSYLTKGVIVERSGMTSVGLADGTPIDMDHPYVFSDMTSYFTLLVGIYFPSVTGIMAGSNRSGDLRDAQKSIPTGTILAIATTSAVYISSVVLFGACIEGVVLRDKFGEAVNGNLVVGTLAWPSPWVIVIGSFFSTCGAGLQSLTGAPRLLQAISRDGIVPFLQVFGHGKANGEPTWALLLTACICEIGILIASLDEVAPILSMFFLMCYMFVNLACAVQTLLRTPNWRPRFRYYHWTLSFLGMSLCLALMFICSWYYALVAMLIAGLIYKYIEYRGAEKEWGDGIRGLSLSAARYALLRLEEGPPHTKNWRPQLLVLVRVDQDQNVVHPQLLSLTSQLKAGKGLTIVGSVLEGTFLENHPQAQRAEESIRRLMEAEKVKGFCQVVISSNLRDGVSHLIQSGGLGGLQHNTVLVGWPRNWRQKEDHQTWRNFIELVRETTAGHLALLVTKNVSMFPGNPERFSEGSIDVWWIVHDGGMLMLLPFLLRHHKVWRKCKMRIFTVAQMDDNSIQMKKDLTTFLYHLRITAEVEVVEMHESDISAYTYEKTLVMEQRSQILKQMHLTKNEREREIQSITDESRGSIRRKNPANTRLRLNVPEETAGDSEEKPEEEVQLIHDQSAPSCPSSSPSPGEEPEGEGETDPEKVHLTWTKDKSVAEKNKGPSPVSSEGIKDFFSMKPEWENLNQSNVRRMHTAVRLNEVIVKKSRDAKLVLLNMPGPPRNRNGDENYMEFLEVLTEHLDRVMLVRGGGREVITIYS
# Efflux pump mplx: inhibitors of Candida antifungal efflux pumps expressed in yeast; S. cerevisiae Candida pump triplex, Nile Red efflux; inhibition, % at 10 µM; 330,000 tested, 0.44% active;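 active means plate passing quality check with inhibition over a set limit, or well fluorescence over plate mean plus 4 SD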;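 further: Nile Red retained in pooled yeast measured as flow cytometry median fluorescence; 0% = buffer negative control and 100% = Enniatin B positive control; higher means more Nile Red kept so more efflux inhibition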
# PHOSPHO1 block: PHOSPHO1 (human) inhibition; Q8TCT1; recombinant PHOSPHO1, absorbance phosphatase assay; inhibition, % at 13.3 µM; 290,000 tested, 1.1% active; AID 1565; in the data active means inhibition above about 60%
# Cmpd fluor yeast: flagged as fluorescent in efflux inhibitor counter-screen. S. cerevisiae AD/pABC3, compound fluorescence, flow cytometry. AID 588517. 1,700 tested, 4% active. shares compounds with Efflux pump mplx. fluorescence ratio to DMSO, % at 10 µM;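 active means fluorescence ratio to DMSO above its plate's cutoff, the plate mean ratio plus 5 SD, cut at about 210% in these data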;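 further: unstained yeast with no Nile Red so the signal is compound autofluorescence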
# CaMdr1 efflux inh: blocks the Candida albicans Mdr1 efflux pump in yeast. shares compounds with Efflux pump mplx. S. cerevisiae AD/CaMDR1, Nile Red efflux, flow cytometry. inhibition, % at 10 µM. 1,700 tested, 1% active. AID 588518; in the data active means inhibition above about 26%;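 further: 0% = DMSO vehicle and 100% = reference inhibitor; higher means more Nile Red retained so more efflux inhibition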
# Cdr2 pump inh: Candida Cdr2 efflux pump inhibition; shares compounds with Efflux pump mplx; S. cerevisiae AD/CaCDR2, Nile Red retention, flow cytometry; Nile Red retention ratio vs DMSO, % at 10 µM; 1,700 tested, 4% active; AID 588520; in the data active means Nile Red retention ratio vs DMSO above about 190%;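 further: higher ratio means more blocking of Cdr2 efflux of the dye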
# Cdr1 pump inh: blocks the Candida albicans Cdr1 efflux pump in yeast | AID 588522 | 1,700 tested, 1% active | S. cerevisiae AD/CaCDR1, Nile Red efflux, flow cytometry | inhibition, % at 10 µM | shares compounds with Efflux pump mplx;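 active means inhibition above the screen-wide mean plus twice its standard deviation, cut at about 32% in these data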
# * = called active by the depositor; i = inactive; ? = inconclusive; . = no result shown. Sampled rows, rich in hits. Any-hit rate of the full collection: about 3.3%.
SMILES,Cardio protect,Calb FLC,Cl transport mod,Efflux pump mplx,PHOSPHO1 block,Cmpd fluor yeast,CaMdr1 efflux inh,Cdr2 pump inh,Cdr1 pump inh
CC(C)(C)C1CCC(OC(=O)C[N+]2(C)CCCC2)CC1 (centres undefined),7.0,-22.7,0.0138,0.5*,-25.8,99.8,-0.1,259.7*,-0.1
Nc1c(Cl)cc(C2=NCCn3nc4ccccc4c32)cc1Cl,-0.2,56.0,.,0.6*,.,86.6,0.8,94.1,0.6
CCOCCCN1CN(Cc2ccco2)CNC1=S,-1.0,9.4,0.959,-0.1,-12.2,.,.,.,.
COc1ccc(-c2sc3ccc(OC)cc3c2-c2ccc(OCCN3CCOCC3)cc2)cc1,6.2,.,.,51.9*,.,99.8,15.8,95.6,55.1*
CC(C)(O)CC[C@@H](O)[C@](C)(O)[C@H]1CC[C@@]2(O)C3=CC(=O)[C@@H]4C[C@@H](O)[C@@H](O)C[C@]4(C)[C@H]3CC[C@]12C,2.9,3.5,.,0.1,1.2,.,.,.,.
CSCc1ccc(C(=O)NCCSc2ccc(Br)cc2)cc1,-4.8,-0.3,.,7.4*,42.6,93.4,-0.1,87.3,-0.1
C[C@H](CO)N1C[C@H](C)[C@@H](CN(C)C)Oc2c(NC(=O)CCC(F)(F)F)cccc2C1=O,-7.9,.,.,-0.3,.,.,.,.,.
COCCN(C(=O)CCC(=O)Nc1cc(C)on1)C(C(=O)NC(C)(C)C)c1ccc(OC)cc1 (centres undefined),2.2,7.6,.,0.4,34.8,98.6,-0.1,107.8,-0.1
COc1ccc(S(=O)(=O)N(CC(=O)NC(C)C)Cc2ccccc2)cc1,0.1,40.3,.,0.0,9.1,.,.,.,.
COc1ccc(-n2ncc3c2CC(C)(C)CC3NC(=O)c2cnc(C)cn2)cc1 (centres undefined),-3.2,0.7,.,0.0,22.2,104.6,-0.1,95.6,-0.1
CC1CCCCC12NC(=O)N(CC(=O)NC1CCCc3ccccc31)C2=O (centres undefined),-1.8,3.0,1.06,0.9*,11.2,98.6,0.0,101.5,0.0
CCCCN(C)C1=CC2=CC(=C(C#N)C#N)CCC2CC1 (centres undefined),-14.1,?,i,5.5*,-19.4,230.9,1.3,282.4*,0.8
CC(C)Oc1ccc(-c2cc(C(=O)NCCN3CCOCC3)c3ccccc3n2)cc1,-15.7,-0.7,0.455,-0.1,-26.5,96.2,-0.2,102.9,-0.1
CCC1Nc2ncnc(N3CCN(c4ccccc4)CC3)c2N(Cc2ccccc2)C1=O (centres undefined),5.9,.,.,0.1,.,107.2,-0.2,120.4,0.0
O=C(O)Cc1ccc(NS(=O)(=O)c2ccc3ccccc3c2)cc1,4.8,3.1,.,-0.2,27.0,.,.,.,.
O=C1NC(=S)N/C1=C/c1cc2c(cc1[N+](=O)[O-])OCO2,0.2,0.4,.,0.0,35.1,.,.,.,.
O=C(Oc1ccc2c(=O)c(Oc3ccc4ccccc4c3)coc2c1)c1cncc(Br)c1,-3.0,-9.9,.,1.2*,-13.8,103.0,0.2,112.2,0.4
CCN(CC)CCCn1c2c(c(SCC(=O)Nc3cccc(C(C)=O)c3)nc1=O)CCC2,18.7,1.4,.,0.1,.,.,.,.,.
CNC(=O)C1Cc2ccccc2CN1S(=O)(=O)c1ccc(OC)c(OC)c1 (centres undefined),2.4,0.4,.,0.1,8.5,.,.,.,.
N#CC(C#N)=C1C=C2C=C(N3CCCCC3)CCC2CC1 (centres undefined),.,.,i,9.3*,7.1,179.4,1.4,232.5*,0.7
COc1ccc(N2CCN(S(=O)(=O)CCNC(=O)c3ccco3)CC2)cc1,10.3,10.2,.,0.2,.,.,.,.,.
COc1ccc(C(C(=O)NC(C)(C)C)N(Cc2ccco2)C(=O)CCC(=O)Nc2cc(C)on2)cc1 (centres undefined),-2.0,10.3,-0.144,0.0,-25.0,101.7,-0.5,107.2,-0.1
COc1ccccc1/C=N/NC(=O)CSc1ccc2ccccc2n1,-0.2,9.1,.,-0.1,-2.4,.,.,.,.
CC1Oc2ccccc2N(CC(=O)N(Cc2ccccc2)Cc2ccccn2)C1=O (centres undefined),22.6,-10.1,-0.404,0.0,3.5,.,.,.,.
COC(=O)c1cccc(Nc2nc(-c3ccncc3)nc3ccccc23)c1,40.2,-0.3,.,-0.2,11.4,.,.,.,.
SMILES,Cardio protect,Calb FLC,Cl transport mod,Efflux pump mplx,PHOSPHO1 block,Cmpd fluor yeast,CaMdr1 efflux inh,Cdr2 pump inh,Cdr1 pump inh
Cc1nn(CC(=O)c2ccc3c(c2)OCCO3)c(=O)c(C#N)c1C,-3.8,.,.,-0.1,.,.,.,.,.
Cc1cnc(C(=O)NC2CC(C)(C)Cc3c2cnn3-c2ccccc2)cn1 (centres undefined),0.2,3.2,.,1.2,2.6,97.6,0.1,107.2,-0.1
CCOc1ccc(NC(=O)CN(C)C(=O)CCc2nc3ccccc3c(=O)[nH]2)cc1OCC,49.9,.,.,.,.,.,.,.,.
CC(C(=O)Nc1ccccc1C(=O)N1CCOCC1)N(c1ccc(Cl)cc1)S(C)(=O)=O (centres undefined),4.3,-7.2,0.421,0.7*,20.0,103.0,-0.2,91.4,0.0
COc1ccc(C(=O)NC2CCN(S(=O)(=O)c3ccccc3)CC2)cc1,5.7,-10.4,.,-0.1,.,.,.,.,.
Clc1ccccc1CSc1nncn1NC/C=C/c1ccccc1,-7.1,7.2,-3.64,7.6*,-1.8,103.4,-0.1,112.4,0.0
CCN(CC(=O)Nc1c(F)cccc1F)C(=O)CNC(=O)c1ccc(C)s1,-4.3,-6.3,.,0.0,9.6,.,.,.,.
Cc1cc(C(=O)N/N=C/c2cccc([N+](=O)[O-])c2)c2ccccc2n1,48.6,-20.3,0.867,8.3*,2.6,845.4*,60.3*,113.8,1.9
Cc1nn(-c2ccccc2)c(N)c1N=Nc1ccccc1,-16.0,-1.5,-0.773,0.1,7.1,.,.,.,.
Cc1cccc(N2CCN(C(=O)c3c(-c4ccccc4Cl)noc3C)CC2)c1C,7.4,-3.6,.,-0.7,4.5,.,.,.,.
CCn1ccc(C(=O)Nc2sc3c(c2C(=O)OC)CCC3)n1,3.5,23.7,.,0.6*,21.8,92.9,0.0,95.4,-0.1
O=C(NCCCNC(=O)c1ccccc1)c1ccccc1,3.7,-2.5,.,-0.1,.,.,.,.,.
COc1cc(-c2noc(C)c2C#Cc2ccsc2)cc(OC)c1OC,1.1,-8.6,.,0.1,-29.9,.,.,.,.
S=C1NCN(C2CCCCC2)CN1CCc1ccccc1,0.0,-26.0,1.38,0.0,16.2,.,.,.,.
Cc1ccc(C(C)(C)C)cc1S(=O)(=O)N1CCC(C(=O)N2CCN(c3ccc(O)cc3)CC2)CC1,-14.0,.,.,0.8*,.,116.8,0.2,118.2,0.2
O=C(CSc1nnc(Cc2cccs2)n1Cc1ccco1)Nc1ccc(Cl)cc1Cl,-1.7,-18.1,.,0.2,27.1,101.1,0.1,100.1,-0.1
NS(=O)(=O)c1ccc(NC(=S)N2CCN(c3ccccc3)CC2)cc1,-6.3,2.3,0.836,3.6*,-11.7,104.0,-0.1,98.7,0.0
